A number with no mark means an inactive call.
System: Vero E6 infected with SARS-CoV-2
Assay: inhibition of SARS-CoV-2 cytopathic effect; higher = more antiviral protection, active = above 15
Conditions: 48 h

Row | SMILES | inhibition of SARS-CoV-2 cytopathic effect (1 nM) [%] | inhibition of SARS-CoV-2 cytopathic effect (8.33 nM) [%] | inhibition of SARS-CoV-2 cytopathic effect (100 nM) [%] | inhibition of SARS-CoV-2 cytopathic effect (833.33 nM) [%] | inhibition of SARS-CoV-2 cytopathic effect (10000 nM)
1 | COc1ccc2[nH]c([S+]([O-])Cc3ncc(C)c(OC)c3C)nc2n1 (stereo not given) [tenatoprazole] | -9.92 | -12.8 | -7.87 | -11.3 | 2.26%
2 | O=c1[nH]c2ccccc2n1C1CCN(CCCC(c2ccc(F)cc2)c2ccc(F)cc2)CC1 [pimozide] | 0.44 | 1.6 | 0.1 | -0.58 | -5.7%
3 | COc1ccc(/C=C2\CCCN=C2c2cccnc2)c(OC)c1 | -0.63 | 0.1 | 0.18 | 1.08 | 2.4%
4 | CS(=O)(=O)N1CCN(Cc2cc3nc(-c4cccc5[nH]ncc45)nc(N4CCOCC4)c3s2)CC1 | -1.74 | -2.51 | 6.27 | -5.78 | 3.43%
5 | CC1(C)OC[C@H](NC(=O)Nc2ccc(Br)cc2Br)[C@H](c2ccccc2)O1 | -1.15 | 0.87 | -2.04 | -3.68 | -5.84%
6 | CCN(CC)CC1CCN(c2ncc3ncnc(Nc4ccc(F)c(Cl)c4)c3n2)CC1 | 1.37 | 1.44 | -3 | -7.12 | 21.6% (active)
7 | COc1cn(-c2ccc(-n3cccn3)cc2F)nc(-c2ccnn2-c2ccccc2)c1=O | 1.53 | 3.16 | 0.79 | 2.26 | 0.75%
8 | CNC(=O)c1cnn(-c2nc(N)c3ncn([C@@H]4O[C@H](CO)[C@@H](O)[C@H]4O)c3n2)c1 [regadenoson] | 1.53 | 0.87 | 3.4 | -1.38 | -0.12%
9 | CN(CC(=O)O)C(=N)N [creatine] | -2.18 | 1.25 | -2.37 | -1.57 | -4.4%
10 | C=C(C)[C@@H]1CC[C@]2(C(=O)O)CC[C@]3(C)[C@H](CC[C@@H]4[C@@]5(C)CC[C@H](OC(=O)CC(C)(C)C(=O)O)C(C)(C)[C@@H]5CC[C@]43C)[C@@H]12 [bevirimat-dimeglumine] | -1.52 | 0.9 | 2.72 | 0.6 | -0.27%
11 | O=C(O)C1=CCNCC1 [isoguvacine] | 0.65 | 0.98 | 0.98 | 3.23 | 2.12%
12 | Oc1cc(O)cc(O)c1 [phloroglucin] | 3.42 | 1.38 | 2.28 | 2.17 | -2.03%
13 | CCOC(=O)c1ccccc1OC(=O)CCCCCCCC(=O)Oc1ccccc1C(=O)OCC | 6.82 | 0.93 | -6.73 | -0.1 | -6.2%
14 | C[N+](C)(C)CCCCCNCC12CC3CC(CC(C3)C1)C2 | -4.72 | -5.14 | -6.53 | -6.39 | -4.67%
15 | O=C(O)COC(=O)Cc1ccccc1Nc1c(Cl)cccc1Cl [aceclofenac] | 0.39 | 0.9 | 0.17 | -0.85 | 0.58%
16 | N[C@@H]1CCCN(c2c(/C=C3\SC(=O)NC3=O)cccc2-c2ccccc2)C1 | 3.5 | -3.14 | -1.57 | -0.89 | 0%
17 | CCCCN(CCCC)CC(O)c1cc(Cl)cc2c1-c1ccc(Cl)cc1/C2=C/c1ccc(Cl)cc1 (stereo not given) [lumefantrine] | -1.1 | 3.13 | 2.25 | 0.99 | -1.35%
18 | CN(C)CCc1ccc(O)cc1 [hordenine] | 0.04 | -0.27 | 0.47 | -2.27 | -0.68%
19 | CCCC(=O)C1(c2ccccc2)CCN(C(=O)[C@@H](Cc2ccc(OC)cc2)NC(=O)[C@@H](N)Cc2cncn2C)CC1 | 0.65 | -1.21 | 0.17 | -1.38 | 0.37%

Source: the supplement of paper PMC13380429
